Reference: PubChem BioAssay (NCI)
Compounds without any hit were thinned out: in the full panel of roughly 83,000, 20% have a hit.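 Method: cells in 96-well plates; compound added at one concentration; 48 h incubation; percent growth measured; values under 10 scored active.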 A number with no mark means an inactive call. Activity calls are given as the source filed them.

System: HL-60(TB) leukemia
Assay: NCI-60 one-dose screen, 48 h (100 = growth as untreated, 0 = no growth, -100 = all killed)
Details: 10 µM unless noted

Structure (SMILES) | growth
CC[C@H](C)[C@@H]1NC(=O)[C@H]([C@@H](C)O)NC(=O)C(Cc2ccccc2)NC(=O)[C@@H]2CCCN2C(=O)C(C(C)C)NC(=O)C(Cc2ccccc2)NC(=O)CNC(=O)[C@@H]2CCCN2C1=O (stereo not given in full) | 5.19% (active)
COc1cc(Cl)cc(-c2nn(-c3cccc(NC(=O)c4ccc(N5CCOCC5)c(C(F)(F)F)c4)c3)cc2-c2ccncc2)c1 | 2.73% (active)
COc1ccc(/C(C)=C(\c2ccc(Cl)cc2)c2ccc(OCCN(C)C)cc2)cc1F | 58.2%
CCCCCCCCCCCCCCCCCCOc1ccccc1CC(=O)OCC[N+](CC)(CC)CC | -20.7% (active)
CN1C(=O)N(C)C2C1NN=c1s/c(=C\c3ccc(Br)cc3)c(=O)n12 (stereo not given) | -13.8% (active)
COc1cccc(C(=O)NNC(=O)c2cccc3ccccc23)c1 | 97.8%
O=C1NC(=S)S/C1=C\N1N=C(c2ccc(Cl)cc2)CC1c1ccc(F)cc1 (stereo not given) | 99.5%
COc1cccc(-c2nn(-c3ccccc3)cc2-c2ccnc(NCCCNS(=O)(=O)c3cccc(F)c3)c2)c1 | 9.51% (active)
N#CN1CC[C@H](C(=O)Nc2ncc(-c3ccccc3)s2)C1 | -23.2% (active)
Fc1ccc(CNc2c3ccccc3nc3ccccc23)cc1F | 34.5%
O=C(Nc1ccc(Cl)c(Cl)c1)Nc1c(Oc2ccc(Cl)c(Cl)c2)ccc(Cl)c1S(=O)(=O)O | 4.23% (active)
O=[N+]([O-])c1ccc2c(c1)Cc1cc(I)ccc1-2 | 92.8%
COc1ccc(/C(=C\c2ccc3c(c2)OCO3)C(=O)Nc2nc3ccc(F)cc3s2)cc1OC | 93%
Cn1ccnc1C(=O)/C=C/c1ccc(C(=O)Nc2ccccc2F)cc1 | 5.22% (active)
Cc1cccc(-c2nnc(SCC(=O)Nc3ncc(Cc4ccccc4)s3)n2N2C(=O)CSC2=S)c1 | 97.8%
COCCCNS(=O)(=O)c1ncnc2nc[nH]c12 | 82.2%
Cc1cc(C)c2nc3nc(C)cc(C)c3c(N)c2c1 | 45.8%
COc1cc2c(cc1OC)C(=O)/C(=C/c1cc(-c3ccc4c(c3)OCO4)n[nH]1)C2 | -43.8% (active)
COc1cc(Br)c(OC)cc1Br | 109%
COc1cccc(/C=N/NC(=O)c2cnn3c2NC(c2ccccc2)C3)c1Oc1ccccc1 (stereo not given) | 74.6%

Structure (SMILES) | growth
CCN(CC)C(=O)c1cccnc1 | 93.8%
C[C@]12O[C@H]1[C@H](O)c1c(cc(O)c3c1C(=O)c1cccc(O)c1-3)C2=O | 100%
COc1ccc(S(=O)(=O)n2c3ccccc3n3ncc(-c4nnc(C)o4)c23)cc1 | 12.2%
O=C1C(Nc2ccccn2)=C(I)C(=O)c2ncccc21 | -55.5% (active)
Nc1nc(N)c(-c2ccc(Cl)c(Cl)c2)c(CBr)n1 | 59.5%
CCN1CCCC(N2c3ccccc3Sc3ccccc32)C1 (stereo not given) | 93.1%
CCOC(=O)c1ccc2c(c1)nc(-c1ccccc1)n2C1CCCCC1 | 63.1%
Cc1cc(Nc2ccc(OCc3ccccc3)cc2)nc2cc(O)ccc12 | -44.4% (active)
CCN(CC)S(=O)(=O)c1ccc(NC(=O)CSc2nnc(C)n2-c2ccccc2)cc1 | 132%
CCCCCCCC/C=C\CCCCCCCCOc1ccc(CC(=O)NCC[N+]2(C)CCOCC2)cc1 | -14% (active)
Clc1nc(N2CCC[N+]3(CC2)CC[N+]2(CCCNCC2)CC3)nc(N2CCC[N+]3(CC2)CC[N+]2(CCCNCC2)CC3)n1 (stereo not given) | 97%
Cc1nc2ccc(Cl)cc2n1C | 101%
[O-]c1c[n+](-c2ccc(Cl)cc2)no1 | 89.4%
COc1c(B(O)O)cccc1-c1nc2ccc3[nH]ncc3c2c2c1CCCC2 | -28.1% (active)
O=C(Nc1cccc(-n2cc(-c3ccncc3)c(-c3ccc(Cl)c(O)c3)n2)c1)c1ccccc1 | 167%
c1cc(NCCCCN2CCOCC2)c2ccc3c(ccc4c(NCCN5CCOCC5)ccnc43)c2n1 | 47.2%
Oc1cccc2ccc(N/N=C/c3cc(CN4CCCCC4)c(O)c4ncccc34)nc12 | -12.1% (active)
O=C1CS/C(=N\Nc2cc(=O)[nH]c3ccccc23)N1c1ccccc1 | 96.2%
COC1=CC(c2ccc[nH]2)=N/C1=C\c1[nH]c(C)c(C(=O)CCCCC(=O)Nc2ccccc2)c1C | 74.9%
NC(N)=N/N=C\c1cccc(OCc2ccccc2)c1 | 55.5%
